High-throughput results from PubChem.
Sampled rows, rich in hits. Any-hit rate of the full collection: about 19%.
HT1080 IDH1KD tx = toxicity to HT-1080 IDH1 knockdown cells (counter line); 2% of 360,000 active; AID 686971; Potency, µM (doses to about 46.1 µM), for inactives: at the highest dose activity, negative = toxicity, usual class: cytotoxic; HT-1080 IDH1 knockdown viability, ATP luminescence, 48 h;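 further: potency means the concentration at half of the fitted maximal effect; 0% = DMSO wells and -100% = cell-free medium wells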
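Knockdown cells (IDH1KD HT-1080) received compounds 2 h after plating at 750 cells/well and were kept 48 h at 37 °C in 5% FBS RPMI. A CellTiter-Glo luminescence read gave % activity for curve fitting.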
DT40 TDP1 no CPT = qHTS for Inhibitors of human tyrosyl-DNA phosphodiesterase 1 (TDP1): qHTS in cells in absence of CPT; DT40 Tdp1-/- hTDP1 cells, no CPT, ATP luminescence, 48 h; Potency, µM (series often up to 46.2 µM), without a hit: at the top dose activity change, negative = growth inhibition, usual class: inhibitors; 15% of 420,000 active; AID 686978, 2013; further: potency means the concentration at half of the fitted maximal effect; nearly all actives have a fitted effect of over 55% in size
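Chicken DT40 Tdp1-/- cells stably complemented with human TDP1 were seeded at 400 cells/well with DMSO in place of 20 nM camptothecin. After compound pinning, cells grew at least 48 hr at 37 °C; viability read by CellTiter-Glo luminescence.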
IL-1B inflam inh = inhibitors of inflammasome signaling (IL-1 beta secretion); activity change, % at 57.5 µM; THP-1 LPS/ATP IL-1B secretion, AlphaLISA, 16 h; stronger effect = lower value; 4.7% of 360,000 active; in the data active means activity change below about -50%; inconclusive means mostly about -30% to -49%
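THP-1 cells pretreated 1 hr with compounds (up to 57.5 uM final), then stimulated with LPS (250 ng/mL final) plus ATP (1.25 mM final); secreted IL-1B measured by AlphaLISA after 16 hr, decreased signal indicating inhibition.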
DT40 TDP1 CPT = DT40-hTDP1 cell growth loss with CPT. chicken DT40 Tdp1-/-;hTDP1 cells + 20 nM CPT, ATP luminescence, 48 h. Potency, µM (doses to about 46.2 µM), for inactives: at the highest dose activity change, negative = growth inhibition, most hits filed as inhibitors. 12% of 420,000 active; further: potency means the concentration at half of the fitted maximal effect; nearly all actives have a fitted effect of over 55% in size
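Chicken DT40 Tdp1-/- cells complemented with human TDP1, 400 cells/well, exposed to compounds plus 20 nM camptothecin for at least 48 h at 37 C; viability read as ATP content by CellTiter-Glo luminescence.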
HT1080NT lethal = kills 2HG-producing HT-1080-NT fibrosarcoma cells; HT-1080-NT fibrosarcoma viability, CellTiter-Glo ATP luminescence, 48 h; Potency, µM (titrated, usually from 46.1 µM), inactives show at the highest dose activity, negative = less viability, most hits filed as cytotoxic; 1.6% of 360,000 active; AID 686970;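 further: NT is the 2HG producing partner of a matched IDH1 knockdown line; potency means the concentration at half of the fitted maximal effect; 0% = DMSO-treated cells and -100% = media-only wells without cells; nearly all actives have a fitted effect of over 55% in size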
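Toxicity toward the 2HG-producing NT line was scored as %Activity, normalised to DMSO and no-cell wells, from CellTiter-Glo luminescence after 48 hours' treatment.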
Numbers without * were called inactive; ? = inconclusive; . = not tested or not shown; [ ] = dose if it differs, or a comment. Unless noted, the call rests on the fitted dose curve; in most records, active means well fitted curve in the direction sought with a large enough effect; inconclusive means small, poorly fitted or top-dose-only effect, or another doubt; inactive means no such curve, though single readings can be large; an effect the other way counts as inactive or inconclusive. Unless noted, on the % scale 0 is the no-effect control and ±100 the full control effect.

SMILES	HT1080 IDH1KD tx	DT40 TDP1 no CPT	IL-1B inflam inh	DT40 TDP1 CPT	HT1080NT lethal
COc1cc(Cn2c3ccc(NC(=O)NCCc4ccccc4)cc3c(=O)n2C)ccc1F	-12%	?	-5	?	-17%
CCOC(=O)c1c(NC(=O)c2ccc(S(=O)(=O)N3CCC(C)CC3)cc2)sc2c1CCN(CC)C2	.	21µM*	.	13µM*	.
C[C@@H]1ON(C)[C@H]2C[C@H]3c4[nH]c5ccc(-c6ccc7c(c6)OCO7)cc5c4CCN3C(=O)[C@@H]12	?	9.2µM*	0	13µM*	?
CCc1ccccc1Nc1ncnc2c1cnn2-c1ccc(C)cc1C	.	18µM*	.	?	.
O=C(c1cc2nc(-c3ccco3)cc(C(F)(F)F)n2n1)N1CCN(c2ccc(F)cc2)CC1	?	?	-76*	?	?
Cc1cc(=O)[nH]c2c(C)c(N)ccc12	2%	-6%	-1	-2%	-2%
COc1ccc([N+](=O)[O-])c(S(=O)(=O)c2ccccc2)n1	13µM*	1.6µM*	-96*	0.58µM*	21µM*
Cc1csc(Nc2ccccc2C(F)(F)F)n1	-6%	?	32	-3%	-11%
COc1cccc(Nc2nc(-c3sc(N)nc3C)cs2)c1	24%	?	0	23µM*	-5%
O=c1c2c(-c3ccccc3)csc2ncn1/N=C/c1c2ccccc2cc2ccccc12	-12%	16µM*	37	?	-7%
CNC(=O)Cn1c(C)cc(=O)c2cccc(OC)c21	-1%	-2%	8	20%	3%
O=C(NCCCN1CCCC1)C1CCN(C(=O)c2cc3sccc3n2Cc2ccc(F)cc2)CC1	?	?	4	16µM*	?
CCOC(=O)c1c(Nc2ccc(C)cc2)nnc(-c2ccccc2)c1-c1ccccc1	.	18µM*	.	?	.
COc1ccc(/C=N/N2CCN(c3ccccc3OC)CC2)cc1OC	1%	-18%	8	-6%	13%
O=C(O)c1ccccc1/C=N/NC(=O)c1cc(-c2ccco2)nc2ccccc12	?	1%	42	1%	-28%
COc1ccccc1-c1c(C)nn2c(N3CCCCCC3)cc(C)nc12	?	18µM*	-77*	16µM*	?
C=CCOC(=O)C1=C(C)NC(C)=C(C(=O)OCC=C)C1c1ccco1	-2%	?	?	?	-10%
COc1ccc(CNC(=O)N2CCc3nc(Nc4cc(OC)c(OC)c(OC)c4)ncc3C2)cc1	-25%	?	6	?	-16%
Cc1nn(Cc2ccccc2)c(C)c1C(=O)OCC(=O)c1cc(C)n(C2CC2)c1C	-28%	18µM*	-58*	23µM*	-49%
CCc1cnc(Nc2nc(C(N)Cc3ccc(Cl)cc3)cs2)nc1 (centres undefined)	?	?	?	?	21µM*
CCN(CC)CCOc1ccccc1C(C)=O	11%	-2%	-28	9%	1%
CC(C)C[C@H]1CNC(=O)C(=O)N1C[C@@H]1CCCN1C[C@H](CC(C)C)N1C[C@H](Cc2ccccc2)N(CCc2ccccc2)C(=O)C1=O	8%	?	-6	?	-13%
O=C(Nc1cnn(Cc2ccc(Cl)cc2Cl)c1)c1noc2c1CCc1ccccc1-2	.	?	.	16µM*	.
CC(=O)Nc1ccc(NC(=O)COC(=O)C2c3ccccc3Oc3ccccc32)cc1	-1%	-19%	-2	2%	19%
CCCC(=O)Nc1c(C(=O)OCC)[nH]c2ccccc12	-4%	1.8µM*	-54*	-21%	?
SMILES	HT1080 IDH1KD tx	DT40 TDP1 no CPT	IL-1B inflam inh	DT40 TDP1 CPT	HT1080NT lethal
Cc1c(C(=O)N(C)C2CCCCC2)sc2ncnc(N3CCN(c4ccccc4F)CC3)c12	-23%	18µM*	0	18µM*	-28%
COc1ccc(C2/C=C\CC(NC(=O)OCC3c4ccccc4-c4ccccc43)CC(=O)N2Cc2ccccc2F)cc1 (centres undefined)	-12%	?	?	?	0%
NC1=NC[C@H](Cc2ccccc2)N1CCc1cc(C(F)(F)F)cc(C(F)(F)F)c1	-4%	15µM*	-27	23µM*	-4%
COc1ccc(Cl)cc1NC(=O)CN(C)C(=O)c1cc2ccccc2cc1O	-20%	?	-5	?	-11%
COc1cc(-c2cc(C(=O)Nc3nc4ccccc4s3)c3ccccc3n2)cc(OC)c1OC	-15%	6.5µM*	-12	7.3µM*	-12%
COc1ccccc1NC(=O)CSc1nnc(CC(=O)Nc2ccccc2C)n1C	13%	10%	0	4%	5%
CC(C)(C)OC(=O)N1CCC(c2c(C(=O)NCCc3ccccc3)cnn2-c2ccc(F)cc2)CC1	.	16µM*	.	?	.
CC(C)CC1C(=O)N(Cc2cn(CCC3OCCCO3)nn2)CCS(=O)(=O)N1Cc1ccc(-c2cccc(CO)c2)cc1 (centres undefined)	5%	?	-20	-26%	8%
COc1ccc(Cl)cc1NC(=O)CCS(=O)(=O)c1ccc(C)cc1	1%	-20%	22	14%	0%
CCCc1ccc(-c2cc(C(=O)N/N=C/c3ccc([N+](=O)[O-])o3)c3ccccc3n2)cc1	6.5µM*	8.2µM*	-16	16µM*	7.3µM*
Cc1cc(C(=O)NNC(=O)c2ccc(Cl)cc2Cl)c(C)o1	0%	-9%	-13	-12%	1%
O=C(COC(=O)Cc1n[nH]c(=O)c2ccccc12)NNC(=O)c1ccc(Cl)cc1	-17%	23µM*	12	21µM*	-11%
Cc1cccc(C)c1OCc1cc(C(=O)N(C)Cc2cc(C3CC3)n[nH]2)no1	-2%	?	0	?	-2%
Cc1cccc(C)c1NC(=O)COC(=O)c1c2c(nc3ccccc13)/C(=C\c1ccc3c(c1)OCO3)CCC2	-2%	18µM*	13	?	-12%
Cc1ccc2c(c1)N(C(=O)N1CCC(C(=O)NC3CCCCCC3)CC1)CCO2	.	?	.	-10%	.
COc1ccccc1N1CCN(C(=O)CSc2nnc3n2C(C)(C)Cc2ccccc2-3)CC1	-4%	15µM*	-28	13µM*	?
O=C(CNCCc1ccccc1)N1CCc2ccccc2C1	-5%	-21%	6	-3%	-5%
Cc1ccc(-n2ncc3c(Nc4ccccc4C)ncnc32)cc1	.	16µM*	.	?	.
CC(=O)Nc1cc(-c2ccc(C(=O)NC3CC3)cc2)cn2c(-c3cccc(C(F)(F)F)c3)cnc12	16µM*	23µM*	-53*	?	?
COC(=O)C1CCCCN1Cc1nc(N(C)C)c2ccccc2n1 (centres undefined)	.	-14%	.	5%[9.04 µM]	.
CN1CCN(Cc2nc(N)nc(Nc3ccc4c(c3)OCCO4)n2)CC1	0%	-21%	12	-3%	-1%
O=C(Nc1cc(S(=O)(=O)N2CCOCC2)ccc1N1CCOCC1)c1cccs1	13%	-7%	-6	-23%	-6%
COc1ccccc1CC(=O)N1CCC(n2nccc2NC(=O)C2CCOC2)CC1 (centres undefined)	0%	9%	-10	-2%	0%
